Results reported in PubChem BioAssay (NCI).
This is part of a sample that, as a whole, favours compounds with a hit. Of some 83,000 tested, about 20% had one in any assay.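 Assay: single dose, 48 h. Readout: percent growth (0 = no net growth; negative = cell death). Active: <10.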 The source made the active and inactive calls.

Experiments:
Assay in all cases: NCI-60 one-dose screen, 48 h (100 = growth as untreated, 0 = no growth, -100 = all killed)
Settings in all cases: 10 µM unless noted
SR leukemia = test system: SR leukemia
RPMI-8226 leukemia = test system: RPMI-8226 leukemia
OVCAR-8 ovarian = test system: OVCAR-8 ovarian
OVCAR-5 ovarian = test system: OVCAR-5 ovarian
OVCAR-4 ovarian = test system: OVCAR-4 ovarian
SK-OV-3 ovarian = test system: SK-OV-3 ovarian
IGROV1 ovarian = test system: IGROV1 ovarian
HS 578T breast = test system: HS 578T breast
NCI/ADR-RES ovarian = test system: NCI/ADR-RES ovarian
OVCAR-3 ovarian = test system: OVCAR-3 ovarian

Measured: growth

COc1cc(CNC(=O)CSc2nc3ccccc3c(=O)n2Cc2cc(OC)c(OC)c(OC)c2)cc(OC)c1OC
inactive: SR leukemia 123% | RPMI-8226 leukemia 102% | OVCAR-8 ovarian 96.4% | OVCAR-5 ovarian 102% | OVCAR-4 ovarian 103% | SK-OV-3 ovarian 108% | IGROV1 ovarian 97.9% | HS 578T breast 110% | NCI/ADR-RES ovarian 103%

Clc1nc(-c2cccnc2)nc2sc3c(c12)CCCCCC3
inactive: SR leukemia 87.6% | RPMI-8226 leukemia 96.9% | OVCAR-8 ovarian 103% | OVCAR-5 ovarian 102% | OVCAR-4 ovarian 97.1% | SK-OV-3 ovarian 102% | IGROV1 ovarian 107% | HS 578T breast 109% | NCI/ADR-RES ovarian 106%

COc1cc(Cn2c(SCC(=O)Nc3ccc(Cl)cc3)nc3ccccc3c2=O)cc(OC)c1OC
active: HS 578T breast 7.73%
inactive: SR leukemia 46.9% | RPMI-8226 leukemia 28.6% | OVCAR-8 ovarian 62.9% | OVCAR-5 ovarian 82.2% | OVCAR-4 ovarian 53.4% | SK-OV-3 ovarian 68.2% | IGROV1 ovarian 41.6% | NCI/ADR-RES ovarian 51.9%

CCCCOc1nc2c(C)cccc2cc1C1CNC(=O)c2ccccc2N1 (centres undefined)
inactive: SR leukemia 18.1% | RPMI-8226 leukemia 57.5% | OVCAR-8 ovarian 81.2% | OVCAR-5 ovarian 112% | OVCAR-4 ovarian 71.7% | SK-OV-3 ovarian 69.2% | OVCAR-3 ovarian 20% | HS 578T breast 69.7% | NCI/ADR-RES ovarian 51.3%

CC(=O)Nc1nc(C(=O)N2N=C(C)/C(=C/c3ccc(Cl)cc3)C2=O)cs1
inactive: SR leukemia 88.1% | RPMI-8226 leukemia 103% | OVCAR-8 ovarian 103% | OVCAR-5 ovarian 110% | OVCAR-4 ovarian 112% | SK-OV-3 ovarian 108% | IGROV1 ovarian 108% | HS 578T breast 114% | NCI/ADR-RES ovarian 109%

COc1cc(Cn2c(SCCC(=O)Nc3ccc(F)cc3)nc3ccccc3c2=O)cc(OC)c1OC
inactive: SR leukemia 56.7% | RPMI-8226 leukemia 74.9% | OVCAR-8 ovarian 84.1% | OVCAR-5 ovarian 94.1% | OVCAR-4 ovarian 85% | SK-OV-3 ovarian 95% | IGROV1 ovarian 77.8% | HS 578T breast 86.2% | NCI/ADR-RES ovarian 83.5%

CC[C@]1(O)C[C@@H]2CN(Cc3c([nH]c4ccccc34)[C@@](C(=O)OC)(c3cc4c(cc3OC)N(C)[C@H]3[C@@](O)(C(=O)OC)[C@H](OC(C)=O)[C@]5(CC)[C@@H]6C[C@@H]6CN6CC[C@]43[C@@H]65)C2)C1
inactive: RPMI-8226 leukemia 48.8% | OVCAR-8 ovarian 11.9% | OVCAR-5 ovarian 51% | OVCAR-4 ovarian 34.9% | SK-OV-3 ovarian 15.2% | IGROV1 ovarian 37.2% | HS 578T breast 16.8% | NCI/ADR-RES ovarian 93.8%
active: SR leukemia 2.3%

Clc1ccc(/C=C/c2nc(N3CCOCC3)c3nc(Cl)c(Cl)cc3n2)cc1
inactive: SR leukemia 98% | RPMI-8226 leukemia 102% | OVCAR-8 ovarian 108% | OVCAR-5 ovarian 110% | OVCAR-4 ovarian 128% | SK-OV-3 ovarian 105% | IGROV1 ovarian 117% | HS 578T breast 104% | NCI/ADR-RES ovarian 98.5%

COc1cc(-c2cc(/C=C3\CCCCC3=O)[nH]n2)cc(OC)c1OC
inactive: SR leukemia 49.2% | RPMI-8226 leukemia 86.4% | OVCAR-8 ovarian 102% | OVCAR-5 ovarian 103% | OVCAR-4 ovarian 95% | SK-OV-3 ovarian 128% | OVCAR-3 ovarian 104% | HS 578T breast 99.4% | NCI/ADR-RES ovarian 103%

O=S(=O)(c1ccccc1)n1ccc(-c2ccc3c(c2)CCO3)n1
inactive: SR leukemia 73.3% | RPMI-8226 leukemia 62.4% | OVCAR-8 ovarian 84% | OVCAR-5 ovarian 103% | OVCAR-4 ovarian 70.1% | SK-OV-3 ovarian 104% | IGROV1 ovarian 75.7% | NCI/ADR-RES ovarian 76%

COc1ccc(C2NC3=C(CCCC3)C(C#N)(C#N)C2(C#N)C#N)cc1 (centres undefined)
active: SR leukemia 1.12%
inactive: RPMI-8226 leukemia 79.9% | OVCAR-8 ovarian 104% | OVCAR-5 ovarian 97.1% | OVCAR-4 ovarian 98.1% | SK-OV-3 ovarian 99.5% | OVCAR-3 ovarian 43% | HS 578T breast 98% | NCI/ADR-RES ovarian 101%

CCN(CC)c1cc(/C=C/c2ccc(OC)c(OC)c2)nc2cc(F)c(F)cc12
inactive: SR leukemia 10.7% | RPMI-8226 leukemia 99.1% | OVCAR-8 ovarian 36% | OVCAR-5 ovarian 88.7% | OVCAR-4 ovarian 87.2% | IGROV1 ovarian 19.2% | NCI/ADR-RES ovarian 41.2%
active: SK-OV-3 ovarian -39.5% | HS 578T breast 2.13%

COc1cccc(NC(=O)c2sc3nc4c(cc3c2N)CCCC4)c1
active: RPMI-8226 leukemia -4.6% | NCI/ADR-RES ovarian -12.1%
inactive: SR leukemia 14.3% | OVCAR-8 ovarian 25.8% | OVCAR-5 ovarian 38.6% | OVCAR-4 ovarian 72.1% | SK-OV-3 ovarian 28.7% | IGROV1 ovarian 37.1% | HS 578T breast 48%

CCCCCCCCCCn1cc[n+](C)c1
inactive: SR leukemia 104% | RPMI-8226 leukemia 116% | OVCAR-8 ovarian 11.5% | OVCAR-5 ovarian 45.6% | OVCAR-4 ovarian 22.7% | SK-OV-3 ovarian 44.5% | OVCAR-3 ovarian 45.9% | HS 578T breast 30.3% | NCI/ADR-RES ovarian 82.2%

C=C1C(=O)O[C@H]2[C@H]1CC/C(COC(=O)NCc1ccc(OC)cc1)=C\CC[C@@]1(C)O[C@@H]21
inactive: RPMI-8226 leukemia 25.8% | OVCAR-8 ovarian 21.5% | OVCAR-5 ovarian 78.2% | OVCAR-4 ovarian 41.2% | SK-OV-3 ovarian 84.8% | HS 578T breast 59.2% | NCI/ADR-RES ovarian 86.9%
active: SR leukemia -1.29% | OVCAR-3 ovarian 5.71%

CCC1CCc2nc3sc(C(=O)Nc4ccccc4C)c(N)c3cc2C1 (centres undefined)
active: RPMI-8226 leukemia 3.92%
inactive: SR leukemia 12.8% | OVCAR-8 ovarian 57.3% | OVCAR-5 ovarian 76.5% | OVCAR-4 ovarian 89% | SK-OV-3 ovarian 44.8% | IGROV1 ovarian 65.3% | HS 578T breast 49.4% | NCI/ADR-RES ovarian 18.4%

N#Cc1ncc(-c2ccc(F)c(F)c2F)c(NC2CCCCCC2)n1
inactive: SR leukemia 69.5% | RPMI-8226 leukemia 63.1% | OVCAR-8 ovarian 86.1% | OVCAR-5 ovarian 94.2% | OVCAR-4 ovarian 81.1% | SK-OV-3 ovarian 95.8% | IGROV1 ovarian 83.8% | HS 578T breast 75.9% | NCI/ADR-RES ovarian 83.8%

Nc1c(C(=O)Nc2ccccc2)sc2nc3c(cc12)CCCCC3
active: RPMI-8226 leukemia -29.6% | NCI/ADR-RES ovarian 2.18%
inactive: SR leukemia 17% | OVCAR-8 ovarian 17.9% | OVCAR-5 ovarian 43.8% | OVCAR-4 ovarian 15.3% | SK-OV-3 ovarian 17.1% | IGROV1 ovarian 36.2% | HS 578T breast 14.5%

COc1ccc2c(c1)C(=O)/C(=C/c1ccc(O)cc1)O2
inactive: SR leukemia 74.1% | RPMI-8226 leukemia 35.1% | OVCAR-8 ovarian 93.1% | OVCAR-5 ovarian 103% | OVCAR-4 ovarian 85.2% | SK-OV-3 ovarian 104% | OVCAR-3 ovarian 48.7% | HS 578T breast 73.5% | NCI/ADR-RES ovarian 104%

COc1cc(C(=O)OCCCCCCCCCCC[P+](c2ccccc2)(c2ccccc2)c2ccccc2)ccc1O
active: SR leukemia -58.7% | RPMI-8226 leukemia -9.32% | OVCAR-8 ovarian -62% | OVCAR-4 ovarian -11.2% | SK-OV-3 ovarian -1.8%
inactive: OVCAR-5 ovarian 22.6% | IGROV1 ovarian 11.6% | NCI/ADR-RES ovarian 50.6%

COc1ccc(/C=C/c2nc(N3CCOCC3)c3cc(F)c(F)cc3n2)cc1OC
inactive: SR leukemia 16.2% | RPMI-8226 leukemia 12.2% | OVCAR-8 ovarian 32.9% | OVCAR-5 ovarian 76% | OVCAR-4 ovarian 30.6% | SK-OV-3 ovarian 71.8% | IGROV1 ovarian 53.4% | HS 578T breast 70.1% | NCI/ADR-RES ovarian 22.8%

COc1cc(C2C=C(C)N=C3SC=CN32)cc(OC)c1OC (centres undefined)
inactive: SR leukemia 106% | RPMI-8226 leukemia 113% | OVCAR-8 ovarian 103% | OVCAR-5 ovarian 109% | OVCAR-4 ovarian 108% | SK-OV-3 ovarian 112% | IGROV1 ovarian 111% | HS 578T breast 103% | NCI/ADR-RES ovarian 110%

C=C1C(=O)O[C@H]2[C@H]1CC/C(COC(=O)NCc1cc(OC)c(OC)c(OC)c1)=C\CC[C@@]1(C)O[C@@H]21
active: SR leukemia 4.5%
inactive: RPMI-8226 leukemia 43.6% | OVCAR-8 ovarian 43.9% | OVCAR-5 ovarian 85% | OVCAR-4 ovarian 60.5% | SK-OV-3 ovarian 101% | OVCAR-3 ovarian 21.2% | HS 578T breast 71.5% | NCI/ADR-RES ovarian 110%

O=C1NCC(c2cc3ccccc3[nH]c2=O)Nc2ccccc21 (centres undefined)
inactive: SR leukemia 100% | RPMI-8226 leukemia 106% | OVCAR-8 ovarian 103% | OVCAR-5 ovarian 91.2% | OVCAR-4 ovarian 104% | SK-OV-3 ovarian 89.9% | OVCAR-3 ovarian 111% | HS 578T breast 99.4% | NCI/ADR-RES ovarian 111%

Nc1c(C(=O)Nc2ccccc2)sc2nc3c(cc12)CCC3
inactive: SR leukemia 39.6% | RPMI-8226 leukemia 83.4% | OVCAR-8 ovarian 88.2% | OVCAR-5 ovarian 99.4% | OVCAR-4 ovarian 78.9% | SK-OV-3 ovarian 95.5% | IGROV1 ovarian 90.2% | HS 578T breast 92.8% | NCI/ADR-RES ovarian 66.6%

CCC1CCc2nc3sc(C(=O)Nc4cccc(C)c4)c(N)c3cc2C1 (centres undefined)
inactive: SR leukemia 11% | RPMI-8226 leukemia 56.5% | OVCAR-8 ovarian 94.2% | OVCAR-5 ovarian 105% | OVCAR-4 ovarian 85% | SK-OV-3 ovarian 96.9% | IGROV1 ovarian 95.8% | HS 578T breast 87.7% | NCI/ADR-RES ovarian 76%

CC(=O)Nc1nc(C(=O)N2N=C(C)/C(=C/c3ccccc3)C2=O)cs1
inactive: SR leukemia 90.7% | RPMI-8226 leukemia 102% | OVCAR-8 ovarian 105% | OVCAR-5 ovarian 99.9% | OVCAR-4 ovarian 110% | SK-OV-3 ovarian 97.6% | IGROV1 ovarian 101% | HS 578T breast 111% | NCI/ADR-RES ovarian 110%

COc1ccc(NC(=O)CSc2nc3ccccc3c(=O)n2Cc2cc(OC)c(OC)c(OC)c2)cc1
inactive: SR leukemia 82.3% | RPMI-8226 leukemia 86% | OVCAR-8 ovarian 91.9% | OVCAR-5 ovarian 102% | OVCAR-4 ovarian 82.8% | SK-OV-3 ovarian 97% | IGROV1 ovarian 99% | HS 578T breast 96.1% | NCI/ADR-RES ovarian 84%

CCNC(=O)C1CCCN1C(=O)C(CCCN=C(N)N)NC(=O)C(CC(C)C)NC(=O)C(CC(C)C)NC(=O)C(Cc1ccc(O)cc1)NC(=O)C(CO)NC(=O)C(Cc1c[nH]c2ccccc12)NC(=O)C(Cc1cnc[nH]1)NC(=O)C1CCC(=O)N1 (centres undefined)
inactive: SR leukemia 102% | RPMI-8226 leukemia 33.3% | OVCAR-8 ovarian 95.9% | OVCAR-5 ovarian 87.3% | OVCAR-4 ovarian 91.3% | SK-OV-3 ovarian 98.2% | OVCAR-3 ovarian 125% | HS 578T breast 81.2% | NCI/ADR-RES ovarian 97.8%
